# Test results published in PubChem BioAssay (NCI).
# About 79,000 compounds went through this panel and 15% of them were active in at least one assay; those are over-represented in the sample as a whole. Unmarked numbers belong to inactive results. The source made the active and inactive calls. No stated cut-off is given here; in the data, active means growth inhibition above about 70%; inactive means the rest.
# How the values were obtained:
# [1] = NCI Yeast Anticancer Drug Screen. Data for the rad50 strain (AID 155);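 further: 0% = growth of vehicle-only cultures of the same strain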; settings: S. cerevisiae rad50 strain growth inhibition; at 50.0 µM; active compounds read high
# Procedure, shortened: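 Relative growth inhibition (compound vs vehicle) was measured in yeast with a defined repair-gene alteration.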
# [2] = NCI Yeast Anticancer Drug Screen. Data for the mec2-1 strain (AID 157); settings: S. cerevisiae mec2-1 strain, at 50.0 µM, active compounds read high
# Procedure, shortened: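 Vehicle-treated cultures served as reference for growth inhibition of compound-exposed mec2-1 yeast.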
# [3] = NCI Yeast Anticancer Drug Screen. Data for the sgs1 mgt1 strain (AID 161);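 further: 0% = growth of cultures given vehicle only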; settings: S. cerevisiae sgs1 mgt1 strain, at 50.0 µM, active compounds read high
# Procedure, shortened: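 Read-out: growth inhibition vs vehicle controls. Cells: mutant yeast strain deficient in DNA damage repair.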
# [4] = NCI Yeast Anticancer Drug Screen. Data for the cln2 rad14 strain (AID 165);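 further: 0% = growth equal to vehicle treated cultures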; settings: S. cerevisiae cln2 rad14 strain, at 50.0 µM, active compounds read high
# Procedure, shortened: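 Each compound was tested on cln2 rad14 yeast. Inhibition of growth was calculated against vehicle-exposed controls.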
# [5] = NCI Yeast Anticancer Drug Screen. Data for the bub3 strain (AID 167); settings: S. cerevisiae bub3 mutant strain, at 50.0 µM, active compounds read high
# Procedure, shortened: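 Screening used yeast with an engineered genetic alteration affecting cell cycle control. Compound-exposed cultures were compared with vehicle cultures, and reduced growth was taken as inhibition.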
# [6] = NCI Yeast Anticancer Drug Screen. Data for the mlh1 rad18 strain (AID 175); settings: S. cerevisiae mlh1 rad18 strain growth inhibition; at 50.0 µM; active compounds read high
# Procedure, shortened: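 Vehicle-treated cultures served as the reference for growth inhibition in a yeast strain carrying DNA damage repair alterations exposed to each compound.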
SMILES,growth inhibition [1],growth inhibition [2],growth inhibition [3],growth inhibition [4],growth inhibition [5],growth inhibition [6]
NC(N)=NC(N)=Nc1c(F)c(F)c(F)c(F)c1F,-17.4%,-33.1%,-11.8%,-14.5%,-3.6%,-20.6%
N=C(N)c1ccc(N=Nc2ccc(N)cc2N)cc1,7.4%,-3.75%,-7.45%,12.8%,-5.25%,-0.4%
CC(=O)c1cc2c(cc1C(C)C)C(C)(C)C(C)CC2(C)C (configuration not stated),-19.6%,-19.2%,13.8%,29.4%,-41.9%,17.4%
COc1cccc2c1OC(=O)NC2O (configuration not stated),-8.35%,-4.3%,-17.9%,-13.5%,-20.4%,4.3%
COc1ccc(NS(=O)(=O)c2ccc(NCc3c4ccccc4nc4ccccc34)cc2)nn1,-13.3%,8.2%,17.2%,29.7%,-0.45%,18.5%
C/C(Nc1ccc(Cl)cc1)=C1/CCOC1=O,19.1%,5.7%,35.5%,13.1%,11.7%,-24.9%
COc1ccc(C(C)(O)c2cc3ccccc3n2S(=O)(=O)c2ccccc2)cc1 (configuration not stated),-8.95%,-12.3%,-0.9%,-14.3%,0.75%,18.4%
CC(=O)c1c(C)c([N+](=O)[O-])c(C)c([N+](=O)[O-])c1C,2.1%,11.9%,-8.9%,-94.8%,23.4%,7.3%
CC[n+]1c(/C=C\N(C(C)=O)c2ccccc2)oc2ccccc21,-20.6%,-25.3%,-9.3%,-0.7%,6.2%,-7.8%
N#CCc1ccc(-c2ccccc2)cc1,-2.75%,20.9%,3.3%,-31.9%,-19.6%,6.25%
CCN(CC)C(=O)c1c2nc3c(C(=O)N(CC)CC)ccc(C)c3oc-2c(C)c(=O)c1N,24.6%,7.35%,7.85%,19.9%,0.9%,20.2%
CCN(CC)CC(O)CO (configuration not stated),-4.55%,-16.6%,-17.1%,5.9%,2%,1.35%
COC(=N)C(C)C,26.4%,14.9%,4.9%,13.1%,-6.2%,22.6%
Cc1cc(Cl)ccc1-n1nc(C)c2c(N)nc(N)nc21,17.4%,6.5%,13.7%,-1.55%,24.7%,23.1%
O=S(=O)(/C=C/c1ccc(F)cc1)Cc1ccccc1,-3.2%,-15.6%,0.65%,12.9%,-4%,11.7%
Cc1nnc(N=Nc2c(O)[nH]c3ccccc23)[nH]c1=O,7.05%,1.2%,-6.65%,-0.2%,2.65%,16.1%
Cc1ccc2c(c1)C(C)(C)C(C)C2(C)C (configuration not stated),-3.05%,-8.2%,-13.8%,-19.9%,9.25%,21.3%
Cn1cnc(N)c(N=O)c1=O,-0.1%,8.65%,10.1%,18.7%,-9.75%,6%
COc1ccc(N2C(=O)/C(=C\c3ccc(N(CCC#N)CCC#N)cc3)N=C2COc2ccccc2)cc1,0.8%,-2.2%,4.45%,8.7%,-1.35%,1.3%
O=S(=O)(Nc1cccc(Cl)c1)c1ccc(Cl)cc1,99.7% (active),99.8% (active),99.8% (active),99.6% (active),99.7% (active),99.7% (active)
CC(=O)O[C@H]1CC[C@]2(C)[C@H]3C(=O)C=C4[C@@H]5C[C@@](C)(C(=O)O)CC[C@]5(C)CC[C@@]4(C)[C@]3(C)CC[C@H]2C1(C)C,31.2%,23.8%,41.5%,52.1%,26%,-5.75%

SMILES,growth inhibition [1],growth inhibition [2],growth inhibition [3],growth inhibition [4],growth inhibition [5],growth inhibition [6]
COc1ccc(C(CC(=O)O)CC(=O)O)cc1[N+](=O)[O-],0.75%,-1.7%,-2.1%,-6.2%,15.9%,10.8%
Cc1cc(-c2ccc(NC(=O)c3cccc([N+](=O)[O-])c3)c(C)c2)ccc1NC(=O)c1cccc([N+](=O)[O-])c1,-19.2%,-26.7%,0.25%,15.3%,0.7%,-14.3%
O=C(O)CCSC1(SCCC(=O)O)CCCCC1,-23.9%,-17.9%,-8.55%,-3.25%,-9%,-23.6%
O=C1CSC(c2ccccc2C(F)(F)F)N1c1nncs1 (configuration not stated),18.4%,1%,11.6%,-46%,-39.2%,9.8%
O=C(N/N=C\c1ccc(Cl)cc1)Nc1ccc2ccccc2c1,2.9%,11.1%,4.35%,12.9%,20%,29.1%
Cc1ncc(-c2ccccc2)o1,-20.2%,-21.2%,-1.75%,-7%,-19.9%,-15.7%
CC(C)OC/N=C(/N)NC#N,-17.1%,13.1%,-29.4%,12.6%,-10.1%,-6.5%
CCC(O)(c1ccc(OC)cc1)C(c1ccccc1)c1ccccn1 (configuration not stated),-1.3%,-8.8%,6.5%,-16.5%,2.8%,-0.65%
COc1cccc(NC(N)=O)c1,-15.5%,-14.2%,-9.3%,-9.5%,-10.1%,-19.4%
Nc1ncnc(N)c1NC(=O)c1cccc(-c2ccccc2)c1,2.85%,41.1%,23.9%,0.8%,34.9%,-21.1%
O=C(N/N=C/c1ccc(Cl)cc1Cl)C(O)(c1ccccc1)c1ccccc1,17.4%,16.1%,10.2%,22.9%,10.7%,19.3%
CCN(CC)CCCC(C)NCc1ccnc2cc(Cl)ccc12 (configuration not stated),-3.35%,-8.05%,5.95%,-21.4%,1.65%,25.4%
O=C(O)c1cc(=O)[nH]c(SCc2ccc(Cl)cc2Cl)n1,-14.4%,14.5%,-7.05%,-10.2%,9.6%,-1.35%
CCNc1cc2oc(=O)cc(C)c2cc1C,-30.7%,-22.5%,-11.4%,8.05%,-19%,-28.2%
CCOC(=O)CC(c1ccc2c(c1)OCO2)c1cc(OC)c(OC)c(OC)c1 (configuration not stated),-7.65%,24.9%,-3%,0.45%,29.1%,3.2%
OCC(O)C1OC2CC1Nc1ccccc1N2 (configuration not stated),-30.6%,-21.3%,9.6%,17.3%,-15.1%,-12.7%
CC1CC(=O)Nc2nc(N)ncc21 (configuration not stated),19.4%,21.8%,15.7%,-3.8%,7.75%,3.9%
CCCCC1(O)c2ccc3ccccc3c2C(O)(CCCC)c2cccc(-c3ccccc3)c21 (configuration not stated),24.1%,-0.05%,10.2%,-1.75%,-3.15%,38.8%
CN1C(NC(=O)C(C)(C)O)C(C)(C)C(C)(C)C1NC(=O)C(C)(C)O (configuration not stated),27.9%,2%,42.3%,6.8%,26.8%,29.6%
O=C1NC(N2CCCC(CO)C2)=N/C1=C\c1ccccc1 (configuration not stated),-15.6%,-2.85%,10%,7.6%,7.15%,-33.7%
O=c1oc2c(-c3c(O)c(=O)oc4ccccc34)cc(O)cc2s1,10.3%,14.6%,22.9%,17.1%,10%,36%
